# From PubChem BioAssay (NCATS)
# Results filed as inconclusive are left out. A call without a number means that no potency is given here. Activity calls are given as the source filed them. Calls follow the shape of the dose curve; as a rule, active = well fitted inhibition curve with a large enough effect; inconclusive = small, poorly fitted or top-dose-only effect; inactive = flat fitted curve, though single readings scatter.
# Biological target: Luciferin 4-monooxygenase (Photinus pyralis) (UniProt P08659)
# Assay: Biochemical firefly luciferase enzyme assay for NPC (AID 624030); also: nearly all actives have a fitted effect of over 70% in size
# Conditions: purified P. pyralis luciferase, luminescence, 5 min; series mostly up to 58.6 µM
# Text: Charcot-Marie-Tooth-Association [CMTA] National Center for Advancing Translational Sciences [NCATS] Charcot-Marie-Tooth (CMT) disease was first characterized by Jean-Martin Charcot and Pierre Marie in France and, independently, by Howard Henry Tooth in England in 1886. CMT is one of the most common inherited neurological diseases, affecting approximately 1 in 2,500 Americans. […] The most prevalent type of CMT is known as CMT1A and caused by a duplication of the PMP22 gene which leads to over-expression of this protein. PMP22 is a glycosylated intrinsic membrane protein accounting for 2-5% of the myelin protein content, and its over-expression results in demyelination and subsequently axonal loss. A pair of cellular transcription-based assays was developed in the S16 rat Schwann cell lines (Hai, M., et al., 2002) stably transfected with orthogonal reporters - firefly luciferase (Fluc) and beta-lactamase (beta-Lac) - whose expression is driven by an intronic regulatory element of the PMP22 gene (Jones, E.A., et al., 2011) to recapitulate endogenous expression of PMP22. A comprehensive library of approved drugs, the NCGC Pharmaceutical Collection (Huang, R., et al., 2011), was screened in the cross-validating platform of the orthogonal reporter assays to identify drug modulators inhibitory towards PMP22 expression. A set of counter-screens was devised to address non-specific activity of the library. An ATP-dependent CellTiter-Glo assay (developed by Promega Corp) was utilized to control cell viability. In addition, biochemical Fluc enzyme assay was performed to assess direct inhibition of the Fluc enzymatic activity. References Hai, M., Muja, N., DeVries, G.H., Quarles, R.H. and Patel, P.I. Comparative analysis of Schwann cell lines as model systems for myelin gene transcription studies. J Neurosci Res, 2002. 69(4): pp 497-508 Huang, R., Southall, N., Wang, Y., Yasgar A., Shinn P., Jadhav, A. , Nguyen, D.-T. and Austin, C.P., The NCGC pharmaceutical collection: a comprehensive resource of clinically approved drugs enabling repurposing and chemical genomics. Sci Transl Med, 2011. 3(80): p. 80ps16.
# Compounds were transferred to the plates in 23nl, and one microliter/well luciferase enzyme-buffer solution (10 nM P. pyralis luciferase and 50 mM Tris Acetate final concentrations) was dispensed yielding a final reaction volume of […]. Luciferase luminescence was measured by a ViewLux plate reader within 5 minutes of enzyme-buffer addition. The % activity was determined by normalizing to the average readings of PTC124 (a positive control) relative to DMSO (0% Activity). The concentration-effect curves were then classified based on curve quality (r2), response magnitude and degree of measured activity.
# Potency is read from the fitted curve at half-maximal effect.
# Sequence of Luciferin 4-monooxygenase (Photinus pyralis) (P08659 whole entry, looked up): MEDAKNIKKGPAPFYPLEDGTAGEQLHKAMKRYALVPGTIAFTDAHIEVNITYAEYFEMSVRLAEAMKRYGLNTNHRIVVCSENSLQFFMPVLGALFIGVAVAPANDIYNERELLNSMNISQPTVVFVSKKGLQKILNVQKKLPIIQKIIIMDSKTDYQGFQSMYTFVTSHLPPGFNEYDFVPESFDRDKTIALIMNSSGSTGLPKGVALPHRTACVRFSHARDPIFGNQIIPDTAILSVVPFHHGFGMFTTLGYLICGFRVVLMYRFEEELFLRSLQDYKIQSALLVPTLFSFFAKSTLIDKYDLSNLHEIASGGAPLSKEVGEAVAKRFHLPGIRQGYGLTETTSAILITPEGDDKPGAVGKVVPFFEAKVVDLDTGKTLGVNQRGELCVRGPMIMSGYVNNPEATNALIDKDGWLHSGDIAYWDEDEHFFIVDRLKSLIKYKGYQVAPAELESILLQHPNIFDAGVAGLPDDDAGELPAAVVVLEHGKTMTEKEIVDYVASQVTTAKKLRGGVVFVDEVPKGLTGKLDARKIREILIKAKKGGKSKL
row,Compound,Potency
1,CN1C(=O)CCC1c1cccnc1 (stereo not drawn),inactive
2,C=C1/C(=C\C=C2/CCC[C@]3(C)[C@@H]([C@H](C)CCCC(C)(C)O)CC[C@@H]23)C[C@@H](O)C[C@@H]1O,inactive
3,CN=C(N)NCCCC(N)C(=O)O (stereo not drawn),inactive
4,CC(/C=C1\SC(=S)N(CC(=O)O)C1=O)=C\c1ccccc1,6.42 µM (active)
5,C[C@@H]1[C@H](O)[C@@H](C)/C=C/C=C/C=C/C=C/C=C/C=C/C=C/[C@H](O[C@@H]2O[C@H](C)[C@@H](O)[C@H](N)[C@@H]2O)C[C@@H]2O[C@](O)(C[C@@H](O)C[C@@H](O)[C@H](O)CC[C@@H](O)C[C@@H](O)CC(=O)O[C@H]1C)C[C@H](O)[C@H]2C(=O)O,inactive
6,COc1cc2c(cc1OC)C(c1ccccc1)CN(C)CC2 (stereo not drawn),inactive
7,C=C1CCC2[C@](C)(CO)C(O)CC[C@]2(C)C1C/C=C1/C(=O)OCC1O (stereo partly drawn),inactive
8,CC(C)(C)[C@]1(O)CCN2CC3c4ccccc4CCc4cccc(c43)[C@@H]2C1 (stereo partly drawn),inactive
9,COc1ccc(CCNC[C@@H](O)c2ccc(O)cc2)cc1OC,inactive
10,CC(C)C[C@H]1C(=O)N2CCCC2[C@]2(O)O[C@](NC(=O)[C@@H]3C=C4c5cccc6[nH]c(Br)c(c56)C[C@H]4N(C)C3)(C(C)C)C(=O)N12 (stereo partly drawn),inactive
11,C[C@@]12C(=O)OC(=O)[C@]1(C)[C@H]1CC[C@@H]2O1,inactive
12,COC[C@@H](c1ccc(C(F)(F)F)cc1)N1CCN(C2(C)CCN(C(=O)c3c(C)ncnc3C)CC2)C[C@@H]1C,inactive
13,Nc1nc(F)nc2c1ncn2[C@@H]1O[C@H](COP(=O)(O)O)[C@@H](O)[C@@H]1O,inactive
